Reference: PubChem BioAssay (NCI)
Compounds without any hit were thinned out: in the full panel of roughly 79,000, 15% have a hit. Values without a mark were called inactive. Activity calls are given as the source filed them. Rule as the data show it: active = growth inhibition above about 70%; inactive = the rest.

Experiments:
[1] = NCI Yeast Anticancer Drug Screen. Data for the mec2-1 strain (AID 157); details: S. cerevisiae mec2-1 strain, stronger effect = higher value
Method in brief: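 Vehicle-treated cultures served as reference for growth inhibition of compound-exposed mec2-1 yeast.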

[2] = NCI Yeast Anticancer Drug Screen. Data for the rad14 strain (AID 159);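 also: 0% = growth of vehicle-treated control cultures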; details: S. cerevisiae rad14 strain growth inhibition, stronger effect = higher value
Method in brief: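 Screen for anticancer potential: a yeast strain altered in DNA damage repair is grown with compound, and reduced growth is quantified against vehicle controls.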

[3] = NCI Yeast Anticancer Drug Screen. Data for the sgs1 mgt1 strain (AID 161);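 also: 0% = growth of cultures given vehicle only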; details: S. cerevisiae sgs1 mgt1 strain, stronger effect = higher value
Method in brief: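 Mutant yeast exposed to compound; growth scored against vehicle-only wells.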

[4] = NCI Yeast Anticancer Drug Screen. Data for the CLN2oe strain (AID 163);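 also: 0% = growth of vehicle-only control cultures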; details: S. cerevisiae CLN2oe strain, stronger effect = higher value
Method in brief: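 Inhibition relative to vehicle-treated yeast is reported. Cells: strain with genetic alteration in cell-cycle control, grown with compound.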

[5] = NCI Yeast Anticancer Drug Screen. Data for the cln2 rad14 strain (AID 165);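 also: 0% = growth equal to vehicle treated cultures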; details: S. cerevisiae cln2 rad14 strain, stronger effect = higher value
Method in brief: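 Each compound was tested on cln2 rad14 yeast. Inhibition of growth was calculated against vehicle-exposed controls.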

[6] = NCI Yeast Anticancer Drug Screen. Data for the bub3 strain (AID 167); details: S. cerevisiae bub3 mutant strain, stronger effect = higher value
Method in brief: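 Screening used yeast with an engineered genetic alteration affecting cell cycle control. Compound-exposed cultures were compared with vehicle cultures, and reduced growth was taken as inhibition.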

[7] = NCI Yeast Anticancer Drug Screen. Data for the wt2 strain (AID 169);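 also: 0% = growth of vehicle-treated yeast cultures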; details: S. cerevisiae wt2 strain growth inhibition, stronger effect = higher value
Method in brief: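 Inhibition of yeast growth was determined after compound treatment, normalised to controls receiving only vehicle.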

[8] = NCI Yeast Anticancer Drug Screen. Data for the mlh1 strain (AID 171);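 also: 0% = growth of vehicle-treated control cultures of the same strain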; details: S. cerevisiae mlh1 strain growth inhibition, stronger effect = higher value
Method in brief: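 Vehicle-normalised growth inhibition of a repair- or checkpoint-altered yeast strain following compound treatment.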

[9] = NCI Yeast Anticancer Drug Screen. Data for the sgs1 strain (AID 173);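 also: 0% = growth of vehicle-only control cultures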; details: S. cerevisiae sgs1 mutant, stronger effect = higher value
Method in brief: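 Screen format: yeast with repair or checkpoint alterations, compound exposure, growth read relative to vehicle.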

[10] = NCI Yeast Anticancer Drug Screen. Data for the mlh1 rad18 strain (AID 175); details: S. cerevisiae mlh1 rad18 strain growth inhibition, stronger effect = higher value
Method in brief: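 Vehicle-treated cultures served as the reference for growth inhibition in a yeast strain carrying DNA damage repair alterations exposed to each compound.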

[11] = NCI Yeast Anticancer Drug Screen. Data for the rad18 strain (AID 177); details: S. cerevisiae rad18 mutant growth inhibition, stronger effect = higher value
Method in brief: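 Test articles were incubated with altered yeast defective in DNA damage repair. Results are given as inhibition of growth versus vehicle.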

[12] = NCI Yeast Anticancer Drug Screen. Data for the rad52 strain (AID 147);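 also: 0% = growth of vehicle-treated control cultures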; details: S. cerevisiae rad52 mutant growth inhibition, stronger effect = higher value
Method in brief: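 Vehicle-treated cultures served as the reference for growth inhibition of compound-exposed yeast bearing a DNA repair mutation.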

[13] = NCI Yeast Anticancer Drug Screen. Data for the wt1 strain (AID 149);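 also: 0% = growth of vehicle-treated wt1 cultures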; details: S. cerevisiae wt1 strain (SPY 50644) growth inhibition, stronger effect = higher value
Method in brief: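 Using yeast strain wt1, compound-induced growth inhibition was determined against vehicle-treated cultures.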

[14] = NCI Yeast Anticancer Drug Screen. Data for the rad50EPP+ strain (AID 151);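 also: 0% = growth of vehicle-treated control cultures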; details: S. cerevisiae rad50 mutant strain, stronger effect = higher value
Method in brief: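 In this screen, rad50EPP+ yeast were exposed to compounds. Growth inhibition was scored against vehicle-treated controls.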

[15] = NCI Yeast Anticancer Drug Screen. Data for the mgt1 strain (AID 153); details: S. cerevisiae mgt1 mutant growth inhibition, stronger effect = higher value
Method in brief: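 mgt1 strain exposed; growth vs vehicle control recorded as inhibition.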

[16] = NCI Yeast Anticancer Drug Screen. Data for the rad50 strain (AID 155);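 also: 0% = growth of vehicle-only cultures of the same strain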; details: S. cerevisiae rad50 strain growth inhibition, stronger effect = higher value
Method in brief: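 Relative growth inhibition (compound vs vehicle) was measured in yeast with a defined repair-gene alteration.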

[17] = at 5.0 µM (retest, dose inferred, filed as 0.5)
[18] = at 50.0 µM (retest, dose inferred, filed as 5.0)

Compound `COC(=N)c1ccc(O)c(C)c1` has a growth inhibition [1, 17] of -46%, a growth inhibition ([1]; at 11.0 µM) of -1% and a growth inhibition ([1]; at 33.0 µM) of 1%. It also gave a growth inhibition [1, 18] of -21%, a growth inhibition ([1]; at 50.0 µM) of 2.2% and a growth inhibition ([1]; at 100.0 µM) of 1%. It also gave a growth inhibition ([2]; at 1.2 µM) of -3%, a growth inhibition ([2]; at 3.7 µM) of 0% and a growth inhibition ([2]; at 11.0 µM) of -2%. For the same compound, the growth inhibition ([2]; at 33.0 µM) was -4%, the growth inhibition ([2]; at 100.0 µM) was -1% and the growth inhibition [3, 17] was -53%. The growth inhibition [3, 18] was -40%, the growth inhibition ([3]; at 50.0 µM) was -8.2% and the growth inhibition ([4]; at 1.2 µM) was -2%. The growth inhibition ([4]; at 3.7 µM) was 3%, the growth inhibition ([4]; at 11.0 µM) was 0% and the growth inhibition ([4]; at 33.0 µM) was -3%. For the same compound, the growth inhibition ([4]; at 100.0 µM) was -6%, the growth inhibition [5, 17] was -52% and the growth inhibition [5, 18] was -22%. For the same compound, the growth inhibition ([5]; at 50.0 µM) was -38.2%, the growth inhibition ([6]; at 1.2 µM) was -3% and the growth inhibition ([6]; at 3.7 µM) was -5%. For the same compound, the growth inhibition [6, 17] was -61%, the growth inhibition ([6]; at 11.0 µM) was 0% and the growth inhibition ([6]; at 33.0 µM) was -2%. The growth inhibition [6, 18] was 78% (active), the growth inhibition ([6]; at 50.0 µM) was 5.2% and the growth inhibition ([6]; at 100.0 µM) was 4%. It also gave a growth inhibition ([7]; at 1.2 µM) of -2%, a growth inhibition ([7]; at 3.7 µM) of 0% and a growth inhibition ([7]; at 11.0 µM) of -2%. For the same compound, the growth inhibition ([7]; at 33.0 µM) was -4%, the growth inhibition ([7]; at 100.0 µM) was -1% and the growth inhibition ([8]; at 1.2 µM) was 6%. The growth inhibition ([8]; at 3.7 µM) was -6%, the growth inhibition ([8]; at 11.0 µM) was -7% and the growth inhibition ([8]; at 33.0 µM) was -7%. It also gave a growth inhibition ([8]; at 100.0 µM) of -7%, a growth inhibition ([9]; at 1.2 µM) of -1% and a growth inhibition ([9]; at 3.7 µM) of -1%. For the same compound, the growth inhibition ([9]; at 11.0 µM) was -1%, the growth inhibition ([9]; at 33.0 µM) was -2% and the growth inhibition ([9]; at 100.0 µM) was -2%. It also gave a growth inhibition [10, 17] of -123%, a growth inhibition [10, 18] of -74% and a growth inhibition ([10]; at 50.0 µM) of -6.9%. For the same compound, the growth inhibition ([11]; at 1.2 µM) was -2%, the growth inhibition ([11]; at 3.7 µM) was -1% and the growth inhibition ([11]; at 11.0 µM) was 1%. It also gave a growth inhibition ([11]; at 33.0 µM) of 3% and a growth inhibition ([11]; at 100.0 µM) of 8%.
Work on `CCc1c(Cl)c(C)c(Cl)c(O)c1Cl` yielded a growth inhibition ([12]; at 1.2 µM) of -22%, a growth inhibition ([12]; at 3.7 µM) of -30% and a growth inhibition ([12]; at 11.0 µM) of -9%. The growth inhibition ([12]; at 33.0 µM) was 97% (active), the growth inhibition ([12]; at 100.0 µM) was 99% (active) and the growth inhibition ([13]; at 1.2 µM) was -27%. For the same compound, the growth inhibition ([13]; at 3.7 µM) was -25%, the growth inhibition ([13]; at 11.0 µM) was 1% and the growth inhibition ([13]; at 33.0 µM) was 93% (active). The growth inhibition ([13]; at 100.0 µM) was 98% (active), the growth inhibition ([14]; at 1.2 µM) was -7% and the growth inhibition ([14]; at 3.7 µM) was 0%. The growth inhibition ([14]; at 11.0 µM) was 32%, the growth inhibition ([14]; at 33.0 µM) was 87% (active) and the growth inhibition ([14]; at 100.0 µM) was 96% (active). For the same compound, the growth inhibition ([15]; at 1.2 µM) was -33%, the growth inhibition ([15]; at 3.7 µM) was -32% and the growth inhibition ([15]; at 11.0 µM) was -14%. For the same compound, the growth inhibition ([15]; at 33.0 µM) was 98% (active), the growth inhibition ([15]; at 100.0 µM) was 99% (active) and the growth inhibition ([16]; at 1.2 µM) was -11%. It also gave a growth inhibition ([16]; at 3.7 µM) of -28%, a growth inhibition [16, 17] of 57% and a growth inhibition ([16]; at 11.0 µM) of 6%. The growth inhibition ([16]; at 33.0 µM) was 96% (active), the growth inhibition [16, 18] was 98% (active) and the growth inhibition ([16]; at 50.0 µM) was 92% (active). For the same compound, the growth inhibition ([16]; at 100.0 µM) was 99% (active), the growth inhibition ([1]; at 1.2 µM) was -28% and the growth inhibition ([1]; at 3.7 µM) was -12%. For the same compound, the growth inhibition [1, 17] was 61%, the growth inhibition ([1]; at 11.0 µM) was 2% and the growth inhibition ([1]; at 33.0 µM) was 95% (active). For the same compound, the growth inhibition [1, 18] was 98% (active), the growth inhibition ([1]; at 50.0 µM) was 93.3% (active) and the growth inhibition ([1]; at 100.0 µM) was 97% (active). For the same compound, the growth inhibition ([2]; at 1.2 µM) was -11%, the growth inhibition ([2]; at 3.7 µM) was -12% and the growth inhibition ([2]; at 11.0 µM) was 10%. For the same compound, the growth inhibition ([2]; at 33.0 µM) was 98% (active), the growth inhibition ([2]; at 100.0 µM) was 99% (active) and the growth inhibition [3, 17] was -16%. The growth inhibition [3, 18] was 97% (active), the growth inhibition ([3]; at 50.0 µM) was 93.8% (active) and the growth inhibition ([4]; at 1.2 µM) was 13%. The growth inhibition ([4]; at 3.7 µM) was 17%, the growth inhibition ([4]; at 11.0 µM) was 11% and the growth inhibition ([4]; at 33.0 µM) was 90% (active). For the same compound, the growth inhibition ([4]; at 100.0 µM) was 99% (active), the growth inhibition [5, 17] was 38% and the growth inhibition [5, 18] was 98% (active). The growth inhibition ([5]; at 50.0 µM) was 92.8% (active), the growth inhibition ([6]; at 1.2 µM) was 1% and the growth inhibition ([6]; at 3.7 µM) was -4%. The growth inhibition [6, 17] was 16%, the growth inhibition ([6]; at 11.0 µM) was 5% and the growth inhibition ([6]; at 33.0 µM) was 96% (active). For the same compound, the growth inhibition [6, 18] was 98% (active), the growth inhibition ([6]; at 50.0 µM) was 92.9% (active) and the growth inhibition ([6]; at 100.0 µM) was 99% (active). It also gave a growth inhibition ([7]; at 1.2 µM) of -8%, a growth inhibition ([7]; at 3.7 µM) of -12% and a growth inhibition ([7]; at 11.0 µM) of 2%. For the same compound, the growth inhibition ([7]; at 33.0 µM) was 97% (active), the growth inhibition ([7]; at 100.0 µM) was 99% (active) and the growth inhibition ([8]; at 1.2 µM) was -12%. For the same compound, the growth inhibition ([8]; at 3.7 µM) was -8%, the growth inhibition ([8]; at 11.0 µM) was 7% and the growth inhibition ([8]; at 33.0 µM) was 95% (active). The growth inhibition ([8]; at 100.0 µM) was 99% (active), the growth inhibition ([9]; at 1.2 µM) was -4% and the growth inhibition ([9]; at 3.7 µM) was -13%. For the same compound, the growth inhibition ([9]; at 11.0 µM) was 14%, the growth inhibition ([9]; at 33.0 µM) was 96% (active) and the growth inhibition ([9]; at 100.0 µM) was 99% (active). For the same compound, the growth inhibition [10, 17] was 38%, the growth inhibition [10, 18] was 98% (active) and the growth inhibition ([10]; at 50.0 µM) was 92% (active). It also gave a growth inhibition ([11]; at 1.2 µM) of -19%, a growth inhibition ([11]; at 3.7 µM) of -32% and a growth inhibition ([11]; at 11.0 µM) of -19%. The growth inhibition ([11]; at 33.0 µM) was 96% (active) and the growth inhibition ([11]; at 100.0 µM) was 99% (active).
